Reference: PubChem BioAssay (EPA / NIEHS)
Inconclusive results are not listed. Calls of active or inactive are those of the source. The calls were made as follows, unless noted: active = hit-call score of the fitted dose curve at least 0.9, where 1 is the maximum; inconclusive = response in the unintended direction; inactive = score below 0.9.

Columns and labels:
[1] = target: Retinoic acid receptor RXR-alpha (Homo sapiens) (UniProt P19793); assay: ATG_RXRa_TRANS: Attagene TRANS-FACTORIAL HepG2 Assay for human Retinoid X Receptor alpha (RXRa) (AID 2283012)
Summary of the method: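 Transient transfection of human HepG2 with multiple GAL4-UAS reporter constructs; 24 h compound exposure; total RNA isolated, reverse-transcribed, PCR-amplified, 6-FAM labelled, HpaI-cut, resolved by capillary electrophoresis. Positive-direction fit versus DMSO.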

[2] = target: human Retinoid X Receptor beta (RXRb), RXRB (gene 6257) (UniProt P28702); assay: ATG_RXRb_TRANS: Attagene TRANS-FACTORIAL HepG2 Assay for human Retinoid X Receptor beta (RXRb) (AID 2283013)
Summary of the method: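 Transfect HepG2 with GAL4-UAS multi-reporter constructs (chimeric NR-Gal4, TRANS format); dose compound 24 h; isolate RNA, RT-PCR, FAM primer extension, HpaI digest; quantify by capillary electrophoresis; positive direction vs DMSO.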

[3] = target: human Thyroid Receptor alpha (THRa1), THRA (gene 7067) (UniProt P10827); assay: ATG_THRa1_TRANS: Attagene TRANS-FACTORIAL HepG2 Assay for human Thyroid Receptor alpha (THRa1) (AID 2283014)
Summary of the method: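 Measured here is mRNA from a GAL4-UAS reporter in transfected HepG2 cells carrying a Gal4-fused receptor, 24 h post-dose. DMSO served as negative control and baseline.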

[4] = target: human RAR-related Orphan Receptor gamma (RORg), RORC (gene 6097) (UniProt P51449); assay: ATG_RORg_TRANS: Attagene TRANS-FACTORIAL HepG2 Assay for human RAR-related Orphan Receptor gamma (RORg) (AID 2283011)
Summary of the method: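 Chimeric RORg-Gal4 transactivation in transfected HepG2; 24 h exposure; RT-PCR/capillary electrophoresis readout of reporter mRNA, DMSO baseline.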

[5] = target: human Vitamin D Receptor (VDR), VDR (gene 7421) (UniProt P11473); assay: ATG_VDR_TRANS: Attagene TRANS-FACTORIAL HepG2 Assay for human Vitamin D Receptor (VDR) (AID 2283022)
Summary of the method: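 Multiplexed TRANS reporter in HepG2; 24 h treatment; reporter mRNA by RT-PCR plus capillary electrophoresis; upregulation scored relative to DMSO.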

[6] = read-out: E-selectin (Homo sapiens) (UniProt P16581); assay: BSK_3C_Eselectin: BioMAP Diversity Plus: 3C Assay for Eselectin Biomarker Activity (AID 2283015; active = hit-call score of the fitted dose curve at least 0.9, where 1 is the maximum; inactive = score below 0.9); settings: primary human endothelial cells (HUVEC); actives raise or lower the signal
Summary of the method: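 Endpoint derived by bidirectional fitting against DMSO vehicle; signal is ELISA-detected E-selectin from primary HUVEC at 24 h post-dosing, with parallel SRB staining (0.1% SRB, 560 nm) flagging cytotoxicity.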

[7] = read-out: Interleukin-1 alpha (IL1a), IL1A (gene 3552); assay: BSK_BE3C_IL1a: BioMAP Diversity Plus: BE3C Assay for Interleukin-1 alpha (IL1a) Biomarker Activity (AID 2283016; active = hit-call score of the fitted dose curve at least 0.9, where 1 is the maximum; inactive = score below 0.9); settings: primary human bronchial epithelial cells; actives raise or lower the signal
Summary of the method: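 BE3C primary human bronchial epithelium; cpd 24 h; IL-1a by ELISA; bidirectional fit vs DMSO; parallel SRB (0.1% SRB, 10% TCA fix, 560 nm) for cytotoxicity.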

[8] = read-out: Monocyte Chemoattractant Protein-1 (MCP1), CCL2 (gene 6347); assay: BSK_3C_MCP1: BioMAP Diversity Plus: 3C Assay for Monocyte Chemoattractant Protein-1 (MCP1) Biomarker Activity (AID 2283017; active = hit-call score of the fitted dose curve at least 0.9, where 1 is the maximum; inactive = score below 0.9); settings: primary human endothelial cells (HUVEC); actives raise or lower the signal
Summary of the method: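 Using human vascular primary endothelium, researchers measured MCP-1 by ELISA 24 h after treatment, with DMSO serving as negative control for bidirectional fitting.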

[9] = read-out: Monocyte Chemoattractant Protein-1 (MCP1), CCL2 (gene 6347); assay: BSK_4H_MCP1: BioMAP Diversity Plus: 4H Assay for Monocyte Chemoattractant Protein-1 (MCP1) Biomarker Activity (AID 2283018; active = hit-call score of the fitted dose curve at least 0.9, where 1 is the maximum; inactive = score below 0.9); settings: primary human endothelial cells (HUVEC); actives raise or lower the signal
Summary of the method: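 ELISA read-out of MCP-1 from human vascular endothelial primary cells taken at 24 hours after compound exposure. Activity was fitted in both directions relative to DMSO, which served as negative control.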

[10] = read-out: Human Leukocyte Antigen - DR isotype (HLADR), HLA-DRA (gene 3122); assay: BSK_3C_HLADR: BioMAP Diversity Plus: 3C Assay for Human Leukocyte Antigen - DR isotype (HLADR) Biomarker Activity (AID 2283019; active = hit-call score of the fitted dose curve at least 0.9, where 1 is the maximum; inactive = score below 0.9); settings: primary human endothelial cells (HUVEC); actives raise or lower the signal
Summary of the method: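 Compound added to primary HUVEC cultures, 24 h incubation, then HLA-DR determined by ELISA; endpoint derived by bidirectional fitting relative to DMSO negative control.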

[11] = read-out: Interleukin-8 (IL8), CXCL8 (gene 3576); assay: BSK_3C_IL8: BioMAP Diversity Plus: 3C Assay for Interleukin-8 (IL8) Biomarker Activity (AID 2283020; active = hit-call score of the fitted dose curve at least 0.9, where 1 is the maximum; inactive = score below 0.9); settings: primary human endothelial cells (HUVEC); actives raise or lower the signal
Summary of the method: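 ELISA read-out of IL-8 from human umbilical vein endothelium, measured 24 h after chemical dosing. Activity is expressed relative to DMSO negative control, with both increases and decreases fitted.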

[12] = read-out: Monokine induced gamma interferon (MIG), CXCL9 (gene 4283); assay: BSK_3C_MIG: BioMAP Diversity Plus: 3C Assay for Monokine induced gamma interferon (MIG) Biomarker Activity (AID 2283021; active = hit-call score of the fitted dose curve at least 0.9, where 1 is the maximum; inactive = score below 0.9); settings: primary human endothelial cells (HUVEC); actives raise or lower the signal
Summary of the method: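 Read-out is ELISA detection of MIG on human umbilical vein endothelial cells, taken 24 h after dosing. Gain or loss of signal was scored relative to DMSO controls using bidirectional curve fitting.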

[13] = BSK_3C_SRB: Viability Assessment in the BioMAP Diversity Plus: 3C Assay (AID 2283023; active = hit-call score of the fitted dose curve at least 0.9, where 1 is the maximum; inactive = score below 0.9;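 also: fitted both ways against DMSO so a hit may be signal rise or drop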); settings: primary human endothelial cells (HUVEC)
Summary of the method: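 Overt cytotoxicity is gauged in parallel confluent HUVEC cultures by SRB total-protein staining at the time of biomarker measurement, 24 h after dosing. Gain or loss of signal is fitted versus DMSO.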

[14] = read-out: Matrix Metallopeptidase 1 (MMP1), MMP1 (gene 4312); assay: BSK_BE3C_MMP1: BioMAP Diversity Plus: BE3C Assay for Matrix Metallopeptidase 1 (MMP1) Biomarker Activity (AID 2283024; active = hit-call score of the fitted dose curve at least 0.9, where 1 is the maximum; inactive = score below 0.9); settings: primary human bronchial epithelial cells; actives raise or lower the signal
Summary of the method: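 Human bronchial epithelial cells (BE3C system) exposed to compound for 24 h; MMP1 then quantified by ELISA. Activity was fitted in both directions relative to DMSO.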

[15] = BSK_3C_Vis: BioMAP Diversity Plus: 3C Assay for Morphology Visualization (AID 2283025; active = hit-call score of the fitted dose curve at least 0.9, where 1 is the maximum; inactive = score below 0.9;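 also: fitted both ways so gain or loss versus DMSO counts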;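 as to AC50: light microscopy image of cell morphology used as background control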); settings: primary human endothelial cells (HUVEC)
Summary of the method: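 Chemicals were added to primary human umbilical vein endothelium, cells were incubated 24 h, and morphology was then visualized by light microscopy. Gain or loss of signal was fitted bidirectionally relative to DMSO.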

[16] = read-out: Pselectin, SELP (gene 6403); assay: BSK_4H_Pselectin: BioMAP Diversity Plus: 4H Assay for Pselectin Biomarker Activity (AID 2283026; active = hit-call score of the fitted dose curve at least 0.9, where 1 is the maximum; inactive = score below 0.9); settings: primary human endothelial cells (HUVEC); actives raise or lower the signal
Summary of the method: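 ELISA read-out of P-selectin on human umbilical vein endothelium after 24 h of dosing. Values derive from bidirectional fitting relative to DMSO. Parallel SRB protein staining flagged overt cytotoxicity.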

[17] = BSK_4H_SRB: Viability Assessment in the BioMAP Diversity Plus: 4H Assay (AID 2283027; active = hit-call score of the fitted dose curve at least 0.9, where 1 is the maximum; inactive = score below 0.9;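 also: cells exposed to compound for 24 h before staining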;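 as to AC50: curves fitted both ways versus DMSO so AC50 may be loss or gain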); settings: primary human endothelial cells (HUVEC)
Summary of the method: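 Human umbilical vein endothelial cells, 24 h after chemical dosing; total protein measured by 0.1% sulforhodamine B staining after 10% TCA fixation, read at 560 nm. Bidirectional fitting against DMSO.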

[18] = BSK_BE3C_SRB: Viability Assessment in the BioMAP Diversity Plus: BE3C Assay (AID 2283028; active = hit-call score of the fitted dose curve at least 0.9, where 1 is the maximum; inactive = score below 0.9); settings: primary human bronchial epithelial cells
Summary of the method: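 SRB total-protein staining (0.1%, after TCA fixation) of chemically dosed human bronchial epithelial primary cells at 24 h; DMSO serves as the negative control for bidirectional curve fitting.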

[19] = read-out: Thrombomodulin, THBD (gene 7056); assay: BSK_3C_Thrombomodulin: BioMAP Diversity Plus: 3C Assay for Thrombomodulin Biomarker Activity (AID 2283029; active = hit-call score of the fitted dose curve at least 0.9, where 1 is the maximum; inactive = score below 0.9); settings: primary human endothelial cells (HUVEC); actives raise or lower the signal
Summary of the method: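 Read-out is ELISA of thrombomodulin on human umbilical vein endothelium 24 h after chemical dosing. Gain or loss of signal is scored relative to DMSO. Overt cytotoxicity is checked in parallel cultures by sulforhodamine B staining.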

Measured: AC50

Sequence of human Thyroid Receptor alpha (THRa1), THRA (gene 7067) (P10827 whole entry, looked up, the tested form may be a part): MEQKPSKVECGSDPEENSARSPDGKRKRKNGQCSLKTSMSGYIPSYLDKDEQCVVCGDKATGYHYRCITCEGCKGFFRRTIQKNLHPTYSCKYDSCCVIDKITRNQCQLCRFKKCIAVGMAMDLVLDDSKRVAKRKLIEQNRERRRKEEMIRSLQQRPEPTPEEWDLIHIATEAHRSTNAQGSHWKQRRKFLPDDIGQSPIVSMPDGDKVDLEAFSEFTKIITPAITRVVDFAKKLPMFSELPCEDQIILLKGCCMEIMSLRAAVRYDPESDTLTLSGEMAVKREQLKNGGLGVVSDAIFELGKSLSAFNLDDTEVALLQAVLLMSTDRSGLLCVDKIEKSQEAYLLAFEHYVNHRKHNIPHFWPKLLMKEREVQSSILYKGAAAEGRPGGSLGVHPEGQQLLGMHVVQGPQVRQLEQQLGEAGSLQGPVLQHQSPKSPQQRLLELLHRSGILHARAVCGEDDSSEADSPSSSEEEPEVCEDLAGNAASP
Sequence of E-selectin (Homo sapiens) (P16581 whole entry, looked up): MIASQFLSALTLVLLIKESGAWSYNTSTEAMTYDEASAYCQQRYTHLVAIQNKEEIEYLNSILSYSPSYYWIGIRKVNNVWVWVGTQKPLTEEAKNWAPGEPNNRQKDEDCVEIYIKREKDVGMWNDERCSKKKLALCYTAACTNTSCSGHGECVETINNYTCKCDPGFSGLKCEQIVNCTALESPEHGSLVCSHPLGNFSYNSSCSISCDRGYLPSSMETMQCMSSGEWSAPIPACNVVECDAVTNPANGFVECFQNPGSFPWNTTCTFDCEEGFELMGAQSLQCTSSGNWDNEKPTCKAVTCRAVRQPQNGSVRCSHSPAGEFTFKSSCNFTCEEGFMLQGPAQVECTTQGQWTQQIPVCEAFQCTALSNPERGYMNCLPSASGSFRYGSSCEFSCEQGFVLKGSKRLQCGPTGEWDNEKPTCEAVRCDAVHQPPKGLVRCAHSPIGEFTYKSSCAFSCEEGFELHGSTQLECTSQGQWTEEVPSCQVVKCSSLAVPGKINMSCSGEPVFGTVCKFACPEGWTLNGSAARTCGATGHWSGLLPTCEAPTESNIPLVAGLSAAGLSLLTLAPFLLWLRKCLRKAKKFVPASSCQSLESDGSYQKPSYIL
Sequence of Retinoic acid receptor RXR-alpha (Homo sapiens) (P19793 whole entry, looked up, the tested form may be a part): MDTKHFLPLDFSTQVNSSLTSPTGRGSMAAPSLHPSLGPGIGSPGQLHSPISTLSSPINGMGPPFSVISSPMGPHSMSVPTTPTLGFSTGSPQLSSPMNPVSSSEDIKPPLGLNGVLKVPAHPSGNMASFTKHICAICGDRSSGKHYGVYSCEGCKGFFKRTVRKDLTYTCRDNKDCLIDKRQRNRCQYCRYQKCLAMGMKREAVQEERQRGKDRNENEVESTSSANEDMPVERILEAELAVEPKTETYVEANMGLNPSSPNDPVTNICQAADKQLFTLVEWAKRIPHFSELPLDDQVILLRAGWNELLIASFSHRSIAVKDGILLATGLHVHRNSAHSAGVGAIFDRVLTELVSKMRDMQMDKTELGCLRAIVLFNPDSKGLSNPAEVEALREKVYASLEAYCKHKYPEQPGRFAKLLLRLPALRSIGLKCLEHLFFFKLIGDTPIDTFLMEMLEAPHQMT
Sequence of human RAR-related Orphan Receptor gamma (RORg), RORC (gene 6097) (P51449 whole entry, looked up, the tested form may be a part): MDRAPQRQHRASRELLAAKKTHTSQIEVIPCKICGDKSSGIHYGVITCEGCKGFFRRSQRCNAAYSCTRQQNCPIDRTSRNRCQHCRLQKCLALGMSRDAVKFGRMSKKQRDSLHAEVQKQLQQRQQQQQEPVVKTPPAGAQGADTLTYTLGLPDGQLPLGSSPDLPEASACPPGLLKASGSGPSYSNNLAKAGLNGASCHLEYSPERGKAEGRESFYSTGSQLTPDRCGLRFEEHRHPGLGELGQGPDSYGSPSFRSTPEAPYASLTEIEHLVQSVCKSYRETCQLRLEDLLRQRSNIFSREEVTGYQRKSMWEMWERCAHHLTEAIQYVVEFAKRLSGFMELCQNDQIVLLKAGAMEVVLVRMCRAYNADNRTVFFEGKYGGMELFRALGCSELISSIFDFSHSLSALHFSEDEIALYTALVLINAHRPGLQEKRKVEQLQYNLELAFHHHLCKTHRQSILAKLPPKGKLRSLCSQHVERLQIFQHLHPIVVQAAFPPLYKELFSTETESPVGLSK
Sequence of human Vitamin D Receptor (VDR), VDR (gene 7421) (P11473 whole entry, looked up): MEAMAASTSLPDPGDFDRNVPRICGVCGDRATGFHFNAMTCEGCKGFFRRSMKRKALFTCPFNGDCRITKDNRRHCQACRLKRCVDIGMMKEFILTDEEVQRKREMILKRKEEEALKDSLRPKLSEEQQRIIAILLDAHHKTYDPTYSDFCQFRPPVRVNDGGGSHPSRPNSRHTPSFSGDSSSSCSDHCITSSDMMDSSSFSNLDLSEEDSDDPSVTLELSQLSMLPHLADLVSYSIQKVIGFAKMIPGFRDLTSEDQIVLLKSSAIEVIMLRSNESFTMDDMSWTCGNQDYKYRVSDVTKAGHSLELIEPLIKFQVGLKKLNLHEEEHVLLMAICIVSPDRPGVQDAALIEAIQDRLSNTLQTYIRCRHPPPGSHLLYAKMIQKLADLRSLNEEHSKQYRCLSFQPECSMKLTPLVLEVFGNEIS
Sequence of human Retinoid X Receptor beta (RXRb), RXRB (gene 6257) (P28702 whole entry, looked up, the tested form may be a part): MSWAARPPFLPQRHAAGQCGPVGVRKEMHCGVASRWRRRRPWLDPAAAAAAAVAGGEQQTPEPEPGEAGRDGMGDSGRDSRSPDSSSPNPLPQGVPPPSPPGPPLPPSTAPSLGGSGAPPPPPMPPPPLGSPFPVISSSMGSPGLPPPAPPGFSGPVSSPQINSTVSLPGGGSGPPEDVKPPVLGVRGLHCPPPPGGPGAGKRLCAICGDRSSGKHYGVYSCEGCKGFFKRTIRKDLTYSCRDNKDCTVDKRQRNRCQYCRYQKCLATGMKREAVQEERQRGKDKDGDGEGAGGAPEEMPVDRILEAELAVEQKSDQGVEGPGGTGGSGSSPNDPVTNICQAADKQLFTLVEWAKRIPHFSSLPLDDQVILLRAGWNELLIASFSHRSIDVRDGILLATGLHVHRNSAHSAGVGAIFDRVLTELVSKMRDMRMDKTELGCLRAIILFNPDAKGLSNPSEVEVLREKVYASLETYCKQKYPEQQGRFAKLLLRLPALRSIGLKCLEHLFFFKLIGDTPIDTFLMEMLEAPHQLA

CC(CC=O)CC(C)(C)C (stereo unspecified)
inactive: [1] | [2] | [3]

COc1nccnc1CC(C)C
inactive: [4] | [3] | [5]

CCCCNS(=O)(=O)c1ccccc1
inactive: [4] | [3] | [5]

O=C(OCc1ccccc1)c1ccc(O)cc1
inactive: [1] | [2]

CC1=NN(c2ccc(S(=O)(=O)O)cc2)C(=O)C1N=Nc1ccccc1 (stereo unspecified)
inactive: [4] | [2] | [3] | [5]

CC1(C)CCC[C@]2(C)[C@H]3CC(=O)O[C@]3(C)CC[C@@H]12
inactive: [1] | [2]

C=C1C[C@H]2[C@@H]3C=C(C)C4=CC(=O)CC[C@]4(C)[C@H]3CC[C@]2(C)[C@@]1(OC(C)=O)C(C)=O
inactive: [1]

[Cl][Sc]([Cl])[Cl]
inactive: [4] | [3] | [5]

O=C(OCCc1ccccc1)c1ccccc1
inactive: [4] | [2] | [5]

COC(=O)c1ccccc1C
inactive: [4] | [3]

O=C1c2ccccc2C(=O)c2cc(S(=O)(=O)O)ccc21
inactive: [1] | [2]

CCc1occc(=O)c1O
inactive: [1] | [3]

Oc1c(Cl)cc(Cl)c(Cl)c1Cl
inactive: [1] | [3] | [12] | [18]
active: [6] 27.7 µM | [7] 29.2 µM | [8] 30.7 µM | [9] 27.9 µM | [10] 25 µM | [11] 20 µM | [13] 20 µM | [14] 4.31 µM | [15] 16.6 µM | [16] 31.5 µM | [17] 24.5 µM

CCCCNS(=O)(=O)c1ccc(C)cc1
inactive: [1] | [3]

CCOC(=O)OC(=O)OCC
inactive: [1] | [3]

CCNc1nc(NC(C)(C)C)nc(OC)n1
inactive: [1] | [2] | [3] | [6] | [7] | [8] | [9] | [10] | [11] | [12] | [5] | [13] | [14] | [15] | [16] | [17] | [18]

CCCCOC(=O)CCC(C)=O
inactive: [1] | [2] | [3] | [5]

Cc1cccc(C(C)(C)C)c1O
inactive: [1] | [5]
active: [2] 46.4 µM

Cn1ccnc1
inactive: [1] | [2] | [3] | [5]

C/C=C/C=C/CCCCCCCO
inactive: [1] | [3]

CCCCCCCO
active: [2] 114 µM
inactive: [1] | [6] | [7] | [8] | [9] | [10] | [11] | [12] | [5] | [13] | [14] | [15] | [16] | [17] | [18] | [19]
